Experimental findings from PubChem BioAssay AID651640 (Broad Institute, 2012) are described below.

The whole screen tested about 350,000 compounds, of which about 6,000 (1.7%) were called active. About 5% were inconclusive and are not listed. What follows is part of a selection rich in actives, with near analogues and random picks from the rest. A number with no mark means an inactive call. Cut-off read from the data, not from the text of the source: active = CPE inhibition above about 20% (passing the limit was not always enough); inconclusive = no clear call, values can overlap the other calls; tested in BHK-21 cells.

A short description of this assay: protection of cells from dengue 2 killing – plate reader, single concentration, primary screen (AID 651640).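 Note: 0% = median of neutral control wells and 100% = median of positive control wells.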 The settings on record: DENV2-infected cells, cytopathic effect rescue, at 9.99 µM, active compounds read high. Background: Damage to the host cells serves as the signal in cytopathic effect assays.
Regarding `C[C@H](CO)N1C[C@H](C)[C@@H](CN(C)Cc2cncnc2)Oc2cc(-c3ccccc3)ccc2S1(=O)=O`, the CPE inhibition is -3.98%.

With `C[C@H]1CN([C@@H](C)CO)C(=O)c2cccc(NC(=O)Nc3ccccc3)c2O[C@@H]1CN(C)S(=O)(=O)c1ccc(F)cc1`, the CPE inhibition is 13.7%.

On to `C[C@H](CO)N1C[C@H](C)[C@@H](CN(C)Cc2ccc(Cl)c(Cl)c2)Oc2ccc(NC(=O)Nc3ccc(C(F)(F)F)cc3)cc2CC1=O`, for which the CPE inhibition was -2.55%.

As to `COc1ccc2c3c([nH]c2c1)[C@H](CO)N(Cc1cccc(F)c1)CC31CCN(CC2CC2)CC1`, the CPE inhibition is -32.6%.

As to `Cc1cccc(Oc2c([N+](=O)[O-])c(=O)n(C)c3ccccc23)c1`, the CPE inhibition was -2.07%.

On to `COc1ccc(NC(=O)Nc2ccc3c(c2)C(=O)N([C@@H](C)CO)C[C@@H](C)[C@H](CN(C)C(=O)NC(C)C)OCCCC[C@H](C)O3)cc1`, for which the CPE inhibition was 3.37%.

`CO[C@H]1CN(C)C(=O)c2cc(NC(=O)c3ccccc3)ccc2OC[C@H](C)NC[C@H]1C`: the CPE inhibition was -12.8%.

For the molecule `C[C@H]1CN([C@@H](C)CO)C(=O)c2cc(/C=C/c3ccccc3)cnc2O[C@H]1CN(C)Cc1cccc(C(=O)O)c1`, the CPE inhibition is -8.76%.

With `CC(C)[C@@H](C)/C=C/[C@@H](C)[C@H]1CC[C@@H]2[C@]1(C)CCC1[C@]23C=C[C@]2(C[C@@H](O)CC[C@]12C)N(c1ccc([N+](=O)[O-])cn1)O3` (stereo not given in full), the CPE inhibition was -2.89%.

For `COCC#Cc1cnc2c(c1)C(=O)N([C@H](C)CO)C[C@H](C)[C@H](CN(C)C(=O)C1CCOCC1)O2`, the CPE inhibition was 8%.

Consider `COc1ccc(NC(=O)Nc2ccc3c(c2)C(=O)N([C@H](C)CO)C[C@@H](C)[C@H](CN(C)Cc2ccccc2)O3)cc1`, for which the CPE inhibition was -6.1%.

As to `COc1ccc(-c2cc(NC=O)c3ncc(-c4cccc(C(=O)N(C)C)c4)n3c2)c(OC)c1`, the CPE inhibition is -8.87%.

Turning to `O=C1CC2(CCCCC2)Oc2ccc(OCC(=O)N3CCOCC3)cc21`, the CPE inhibition is 2.58%.

In the case of `Cc1cc(C)c(-c2c(O)c3ccccc3n(C)c2=O)c(C)c1`, the CPE inhibition is 72% (active).

Consider `CN1C[C@@H]2[C@H](c3ccccc31)[C@H](CO)N2C(=O)Nc1ccc(F)cc1`, for which the CPE inhibition is -5.89%.

With `C[C@@H]1CN([C@H](C)CO)C(=O)Cc2cc(NC(=O)Nc3ccc(C(F)(F)F)cc3)ccc2O[C@H]1CN(C)Cc1ccc(-c2ccccc2)cc1`, the CPE inhibition is -23%.

On to `CC1(C(=O)NCc2ccco2)Cc2c(-c3ccc4c(c3)OCO4)ccnc2O1` (stereo not given), for which the CPE inhibition is 7.65%.

Consider `COc1cccc(NC(=O)N[C@@H]2CC[C@H](CC(=O)Nc3ccccc3)O[C@@H]2CO)c1`, for which the CPE inhibition is 3.12%.

Take `CCCNC(=O)C[C@H]1CC[C@H]2[C@@H](COC[C@H](O)CN2C(=O)Nc2c(C)noc2C)O1`: the CPE inhibition is 40.9% (active).

As for `COCC(=O)N(C)C[C@@H]1Oc2ncc(-c3ccccc3OC)cc2C(=O)N([C@@H](C)CO)C[C@@H]1C`, the CPE inhibition is 0.798%.

As to `CO[C@H]1CN(C)C(=O)c2cc(NS(=O)(=O)c3ccccc3)ccc2OC[C@H](C)NC[C@@H]1C`, the CPE inhibition was 27.3% (active).

For the molecule `COc1ccc(CN(C)C[C@@H]2Oc3ccc(NC(=O)Nc4ccc(OC)cc4)cc3C(=O)N([C@H](C)CO)C[C@H]2C)cc1`, the CPE inhibition is -3.17%.

On to `C[C@H]1CCCCO[C@H](CN(C)CC2CC2)[C@@H](C)CN([C@@H](C)CO)C(=O)c2cc(NS(C)(=O)=O)ccc2O1`, for which the CPE inhibition was 2.25%.

Turning to `CO[C@H]1CN(C)C(=O)c2ccc(NC(=O)c3nc4ccccc4s3)cc2OC[C@H](C)N(Cc2cccnc2)C[C@@H]1C`, the CPE inhibition is 3.73%.

`COC(=O)[C@]12CCCCC=C1N(Cc1ccc3c(c1)OCO3)C(=O)[C@H](CC(=O)NCc1cccs1)C2`: the CPE inhibition was -4.45%.

As to `CN1c2ccc(Br)cc2[C@H]2[C@H](CCN2S(=O)(=O)c2ccc(F)cc2)[C@@H]1CO`, the CPE inhibition was 0.0605%.

`CCN(Cc1ccccc1)C(=O)CN1C(=S)NC(C)(C)CC1C` (stereo not given): the CPE inhibition was 65.7% (active).

Take `C[C@@H]1CN([C@H](C)CO)S(=O)(=O)c2ccc(C#CCC3CCCC3)cc2O[C@H]1CN(C)C(=O)CC1CC1`: the CPE inhibition is 9.35%.

On to `CCCN1[C@H](C(=O)NC2Cc3ccccc3C2)[C@@H](CO)[C@@H]2Cn3c(cccc3=O)[C@@H]21`, for which the CPE inhibition is -9.85%.

With `CCC(=O)N1C[C@H](C)[C@H](OC)CN(C)C(=O)c2ccc(NS(C)(=O)=O)cc2OC[C@H]1C`, the CPE inhibition is -1.33%.

As for `COc1ccc2c3c(n(C)c2c1)[C@H](CO)N(CC1CCCCC1)CC31CCN(Cc2nccs2)CC1`, the CPE inhibition was 22.7% (active).

In the case of `CO[C@@H]1CN(C)C(=O)c2cc(NC(=O)NC3CCCCC3)ccc2OC[C@H](C)N(CC2CC2)C[C@H]1C`, the CPE inhibition is 5.48%.

For the molecule `CCOC(=O)N1CCN(Cc2nc3cc(NC(=O)CC)ccc3n2CC)CC1`, the CPE inhibition was 38.6% (active).

In the case of `O=C(C[C@H]1C=C[C@@H](NC(=O)Nc2cc(F)ccc2F)[C@H](CO)O1)NCCCN1CCOCC1`, the CPE inhibition was -8.14%.

In the case of `C[C@H]1CN([C@@H](C)CO)C(=O)c2cc(-c3ccccc3F)cnc2O[C@@H]1CN(C)C`, the CPE inhibition was -7.94%.

As to `O=C(CCNC(=O)c1ccc(Br)cc1)NCC(c1ccco1)N1CCCCC1` (stereo not given), the CPE inhibition is 81.5% (active).

With `C[C@H]1CN([C@@H](C)CO)C(=O)Cc2cc(NC(=O)Nc3ccc(C(F)(F)F)cc3)ccc2O[C@H]1CN(C)Cc1ccc(C(=O)O)cc1`, the CPE inhibition is 16.5%.

With `O=C(NC(=S)Nc1ccc(S(=O)(=O)Nc2ncccn2)cc1)c1cccc(Br)c1`, the CPE inhibition was -1.82%.

As for `CCN(CC)S(=O)(=O)c1ccc(OC)c(NC(=O)CCc2c(C)noc2C)c1`, the CPE inhibition was -4.63%.

For the molecule `CC(=O)N[C@H]1CC[C@H](CCNC(=O)C2CC2)O[C@H]1CO`, the CPE inhibition was -5.24%.

Regarding `COc1ccccc1S(=O)(=O)N[C@H]1CC[C@@H](CC(=O)NCc2cc(F)cc(F)c2)O[C@H]1CO`, the CPE inhibition was -1.83%.

For `CCN(CC(=O)NCc1cccs1)C(=O)/C=C/c1ccc(C)cc1`, the CPE inhibition is 13.7%.

For `CC(C)NC(=O)N1[C@H](CO)[C@@H]2c3ccccc3N(C(=O)c3ccccc3F)C[C@@H]21`, the CPE inhibition is 54.6% (active).

For `CCC(CO)Oc1cc(NC(=O)c2cccc(F)c2)c2ncn(C(C)C)c2c1` (stereo not given), the CPE inhibition was -10.5%.

Consider `CCCC(=O)Nc1ccc2c(c1)OC[C@H](C)N(C(=O)C1CCCC1)C[C@@H](C)[C@H](OC)CN(C)C2=O`, for which the CPE inhibition is -8.69%.

Take `Cc1noc(C)c1NC(=O)Nc1ccc2c(c1)C(=O)N([C@H](C)CO)C[C@@H](C)[C@@H](CN(C)Cc1ccccc1)O2`: the CPE inhibition was 33.6% (active).

In the case of `C[C@@H]1CCCCO[C@@H](CN(C)C(=O)C2CCCCC2)[C@H](C)CN([C@H](C)CO)C(=O)c2cc(NC(=O)Cc3ccccc3)ccc2O1`, the CPE inhibition was -2.34%.

For `CCC(=O)Nc1ccc2c(c1)OC[C@@H](C)N(Cc1cncnc1)C[C@H](C)[C@@H](OC)CN(C)C2=O`, the CPE inhibition was 0.095%.

For the molecule `C[C@H](CO)N1C[C@H](C)[C@@H](CN(C)C(=O)C2CC2)Oc2ncc(-c3cccc(C#N)c3)cc2C1=O`, the CPE inhibition was -9.11%.

Regarding `COc1ccc(-c2cn(CC[C@H]3CC[C@@H](NC(=O)CCN4CCCCC4)[C@H](CO)O3)nn2)cc1`, the CPE inhibition is -5.26%.

Take `COC(=O)CN1C(=O)[C@H]2[C@@H](/C=C/c3ccccc3)N3C(=O)CN(Cc4ccccc4)C(=O)[C@@]3(Cc3ccccc3)[C@H]2C1=O`: the CPE inhibition was -11.1%.

For the molecule `COc1ccc(-c2cc(NC=O)c3ncc(-c4cc(OC)c(OC)c(OC)c4)n3c2)c(OC)c1`, the CPE inhibition was 42.3% (active).

On to `C[C@@H](NC(=O)C[C@@H]1C[C@@H]2c3cc(NC(=O)c4cccnc4)ccc3O[C@@H]2[C@H](CO)O1)c1ccccc1`, for which the CPE inhibition was -1.39%.

With `CC(C)CC#Cc1ccc([C@H]2[C@@H](CO)N3C(=O)CN(C(=O)CN4CCOCC4)C[C@H]23)cc1`, the CPE inhibition was -8.34%.

Turning to `COc1ccc(-c2ccc3c(c2)[C@H]2[C@H](CCN2S(=O)(=O)c2ccccc2F)[C@H](CO)N3)cc1`, the CPE inhibition is -28.4%.

As to `CC1(C)CN(Cc2cccnc2)C(=O)[C@H]1CC(=O)Nc1ccc(Br)cc1`, the CPE inhibition was 30.1% (active).

For `CC1(C)CC(=O)C=C(c2ccc(Cl)c(C(F)(F)F)c2)C1`, the CPE inhibition was 1.16%.

As to `C[C@@H]1CN([C@@H](C)CO)C(=O)Cc2cc(NS(C)(=O)=O)ccc2O[C@H]1CN(C)C(=O)Nc1ccccc1`, the CPE inhibition was 16.2%.

For the molecule `O=C(Nc1ncccc1O)c1ccc(S(=O)(=O)N2CCCCCC2)cc1`, the CPE inhibition is 71.9% (active).

Turning to `C[C@@H](NC(=O)C[C@H]1CC[C@H]2[C@@H](COC[C@@H](O)CN2C(=O)Nc2ccccc2)O1)c1ccccc1`, the CPE inhibition was -9.46%.

Consider `C[C@@H]1CN([C@H](C)CO)C(=O)c2cccc(NC(=O)Nc3ccc4c(c3)OCO4)c2O[C@H]1CN(C)S(=O)(=O)c1ccccc1`, for which the CPE inhibition was -7.78%.

For the molecule `O=C(N[C@H]1CC[C@H](CCn2cc(-c3ccccc3F)nn2)O[C@@H]1CO)c1ccc2c(c1)OCO2`, the CPE inhibition is 6.43%.

With `COc1ccc2c3c([nH]c2c1)[C@H](CO)N(Cc1nccs1)CC31CCN(C(=O)C2CCC2)CC1`, the CPE inhibition was -3.4%.

With `C[C@@H](NC(=O)C[C@@H]1C=C[C@@H](NC(=O)CN2CCOCC2)[C@H](CO)O1)c1ccccc1`, the CPE inhibition was -6.9%.

For `Cc1ccc(S(=O)(=O)Nc2ccc3c(c2)C(=O)N([C@@H](C)CO)C[C@H](C)[C@@H](CN(C)Cc2ccc4c(c2)OCO4)O3)cc1`, the CPE inhibition was 21.2% (active).

For `Cc1noc(C)c1NC(=O)Nc1ccc2c(c1)CC(=O)N([C@@H](C)CO)C[C@@H](C)[C@H](CN(C)C(=O)NC1CCCCC1)O2`, the CPE inhibition is 1.27%.

Consider `C/C=C/c1ccc([C@@H]2[C@H](CO)N(C(=O)c3cnccn3)C23CN(C(C)=O)C3)cc1`, for which the CPE inhibition was 3.48%.

`O=C(c1cccnc1)N1CC[C@H]2[C@H](CO)Nc3ccc(-c4ccc(F)cc4)cc3[C@H]21`: the CPE inhibition is 1.83%.

Regarding `C[C@H](NC(=O)N(C)C[C@@H]1OCc2ccccc2-c2ccccc2C(=O)N([C@H](C)CO)C[C@@H]1C)c1ccccc1`, the CPE inhibition was 3.49%.

In the case of `COc1ccc2c3c(n(C)c2c1)[C@@H](CO)N(C(=O)c1cccnc1)CC31CCN(C(=O)c2cccnc2)CC1`, the CPE inhibition is -1.97%.
